From PubChem BioAssay (EPA / NIEHS)
“And” between values parts separate entries of the source, which are not always exact repeats. Identical values can stand only once. The source holds several records for some structures; these can differ, active in one and inactive in another. The source made the active and inactive calls. How the source made its calls: active means hit-call score of the fitted dose curve at least 0.9, where 1 is the maximum; inactive means score below 0.9.

Assay: CEETOX_H295R_11DCORT: CeeTox H295R High-throughput Steroidogenesis Assay for 11-Deoxycortisol (11DCORT) (AID 2283432);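 on AC50: human adrenal H295R cells prestimulated with 10 µM forskolin for 48 h; 11-deoxycortisol secreted into the medium measured by LC-MS/MS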
Details: actives raise or lower the signal
Outline: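 Adrenal carcinoma line H295R, run per OECD 456 with minor changes, was forskolin-stimulated (10 uM, 48 h) before a 48 h chemical exposure at 0.1% DMSO. Secreted 11-deoxycortisol was quantified by HPLC-MS/MS.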

Row | Compound | outcome | AC50
1 | CCCCOCCOP(=O)(OCCOCCCC)OCCOCCCC | inactive | –
2 | Oc1ccc(I)cc1 | inactive | –
3 | Nc1ccc([N+](=O)[O-])cc1Cl | inactive | –
4 | CCOP(=S)(NC(C)C)Oc1ccccc1C(=O)OC(C)C (stereo unspecified) | – | 12.8 µM (active)
5 | CCOP(=S)(OCC)SCn1nnc2ccccc2c1=O | inactive | –
6 | N#Cc1c(-c2ccc(Cl)cc2)[nH]c(C(F)(F)F)c1Br | – | 0.37 µM (active)
7 | CC(C)Nc1ccc(Nc2ccccc2)cc1 | inactive | –
8 | ClC(Cl)=C(c1ccc(Cl)cc1)c1ccccc1Cl | inactive | –
9 | c1ccc(OP(Oc2ccccc2)Oc2ccccc2)cc1 | inactive | –
10 | COP(N)(=S)OC | inactive | –
11 | Nc1cc2c3c(c1)C(c1ccccc1)=N[C@@H](NC(=O)c1cccnc1)C(=O)N3CC2 | – | 62 µM (active)
12 | CC(=O)c1ccc(-c2ccccc2)cc1 | inactive | –

Assay: CEETOX_H295R_OHPREG: CeeTox H295R High-throughput Steroidogenesis Assay for OH-Pregnenolone (OHPREG) (AID 2283434)
Details: actives raise or lower the signal
Outline: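 H295R cells pre-stimulated 48 h with 10 uM forskolin, then exposed 48 h to chemical in 0.1% DMSO. 17alpha-hydroxypregnenolone in medium quantified by MTBE extraction and HPLC-MS/MS; bidirectional fit versus DMSO, viability checked by MTT.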

Row | Compound | outcome | AC50
13 | CCCCOCCOP(=O)(OCCOCCCC)OCCOCCCC | inactive | –
14 | Nc1ccc2ccccc2c1 | inactive | –
15 | CCOP(=S)(Oc1ccc([N+](=O)[O-])cc1)c1ccccc1 (stereo unspecified) | inactive | –
16 | Oc1ccc(I)cc1 | inactive | –
17 | Nc1ccc([N+](=O)[O-])cc1Cl | inactive | –
18 | CCOP(=S)(NC(C)C)Oc1ccccc1C(=O)OC(C)C (stereo unspecified) | inactive | –
19 | Cc1cccc(N)c1 | inactive | –
20 | CCOP(=S)(OCC)SCn1nnc2ccccc2c1=O | inactive | –
21 | N#Cc1c(-c2ccc(Cl)cc2)[nH]c(C(F)(F)F)c1Br | inactive | –
22 | c1ccc2c(c1)Nc1ccccc1S2 | inactive | 6.86 µM (active) and 2.55 µM (active)
23 | CC(C)Nc1ccc(Nc2ccccc2)cc1 | inactive | –
24 | ClC(Cl)=C(c1ccc(Cl)cc1)c1ccccc1Cl | inactive | –
25 | c1ccc(OP(Oc2ccccc2)Oc2ccccc2)cc1 | inactive | –
26 | COP(N)(=S)OC | inactive | –
27 | Cc1ccc(O)cc1C | inactive | –
28 | Nc1cc2c3c(c1)C(c1ccccc1)=N[C@@H](NC(=O)c1cccnc1)C(=O)N3CC2 | – | 27.6 µM (active)
29 | CC(C)(C)c1ccc(O)cc1 | inactive | –
30 | CC(=O)c1ccc(-c2ccccc2)cc1 | inactive | –
